In PubChem BioAssay (EPA / NIEHS):
Values joined by “and” are separate entries in the source; they are usually repeats but may differ in a detail not shown here. Equal values may be shown once. The source holds several records for some structures; these can differ, active in one and inactive in another. Active and inactive are the calls of the source. How the source made its calls: active means hit-call score of the fitted dose curve at least 0.9, where 1 is the maximum; inactive means score below 0.9.

Key:
Conditions in all cases: mRNA level, 48 h; actives raise or lower the signal
MYC, MYC (gene 4609) = assay: LTEA_HepaRG_MYC: Life Technologies and Expression Analysis (LTEA) Assay for MYC using HepaRG (AID 2283518)
Outline: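 Differentiated HepaRG cells exposed 48 h in serum-free induction medium to 8 concentrations (top 100 uM, half-log steps; 0.5% DMSO), duplicate. MYC mRNA measured by Fluidigm qRT-PCR, normalized to ACTB, GAPDH, POLR2A; bidirectional fit versus DMSO.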

[1] = read-out: matrix metalloproteinase-3 (MMP3), MMP3 (gene 4314); assay: LTEA_HepaRG_MMP3: Life Technologies and Expression Analysis (LTEA) Assay for matrix metalloproteinase-3 (MMP3) using HepaRG (AID 2283519)
Outline: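 HepaRG cells (~100,000/well) in serum-free induction medium were dosed in duplicate for 48 h with an 8-point half-log series from 100 uM, 0.5% DMSO. MMP3 mRNA was quantified by Fluidigm TaqMan qRT-PCR, normalized to three housekeeping genes.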

[2] = read-out: Paternally Expressed 10 (PEG10), PEG10 (gene 23089); assay: LTEA_HepaRG_PEG10: Life Technologies and Expression Analysis (LTEA) Assay for Paternally Expressed 10 (PEG10) using HepaRG (AID 2283520)
Outline: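 HepaRG, 48 h post-plating → serum-free induction medium → 48 h chemical exposure (duplicate, 8-pt, max 100 uM, half-log, 0.5% DMSO) → lysis in RLT → TaqMan qRT-PCR for PEG10, ACTB/GAPDH/POLR2A normalisation.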

[3] = read-out: Nuclear factor NF-kappa-B p105 subunit (Homo sapiens) (UniProt P19838); assay: LTEA_HepaRG_NFKB1: Life Technologies and Expression Analysis (LTEA) Assay for Nuclear Factor Kappa B Subunit 1 (NFKB1) using HepaRG (AID 2283521)
Outline: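 Human HepaRG cells receive eight half-log concentrations, highest 100 uM, for 48 h. NFKB1 expression is then quantified by qRT-PCR and analysed for up- or down-regulation relative to 0.5% DMSO vehicle.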

[4] = read-out: Protein phosphatase 2A (PPP2R4), PTPA (gene 5524); assay: LTEA_HepaRG_PPP2R4: Life Technologies and Expression Analysis (LTEA) Assay for Protein phosphatase 2A (PPP2R4) using HepaRG (AID 2283522)
Outline: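 Readout is PPP2R4 transcript level by microfluidic qRT-PCR after 48 h chemical treatment of human HepaRG liver cells. Concentrations spanned 100 uM downward in half-log steps; gain or loss of signal was fitted relative to DMSO.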

[5] = read-out: Phosphatase and tensin (PTEN), PTEN (gene 5728); assay: LTEA_HepaRG_PTEN: Life Technologies and Expression Analysis (LTEA) Assay for Phosphatase and tensin (PTEN) using HepaRG (AID 2283523)
Outline: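 HepaRG cells, 48 h after plating, exposed in duplicate for 48 h in serum-free induction medium to 8 half-log concentrations up to 100 uM (0.5% DMSO). PTEN mRNA by qRT-PCR, normalized to ACTB, GAPDH, POLR2A; bidirectional fit versus DMSO.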

[6] = read-out: solute carrier (SLC22A1), SLC22A1 (gene 6580); assay: LTEA_HepaRG_SLC22A1: Life Technologies and Expression Analysis (LTEA) Assay for solute carrier (SLC22A1) using HepaRG (AID 2283524)
Outline: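 Differentiated human HepaRG cells in serum-free induction medium, exposed 48 h in duplicate to 8-point half-log series from 100 µM top in 0.5% DMSO. SLC22A1 mRNA by TaqMan qRT-PCR normalized to ACTB, GAPDH, POLR2A; bidirectional fit versus DMSO.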

[7] = read-out: Pyruvate Dehydrogenase Kinase 4 (PDK4), PDK4 (gene 5166); assay: LTEA_HepaRG_PDK4: Life Technologies and Expression Analysis (LTEA) Assay for Pyruvate Dehydrogenase Kinase 4 (PDK4) using HepaRG (AID 2283525)
Outline: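 HepaRG cells plated 48 h, then switched to serum-free induction medium and exposed in duplicate for 48 h to 8 half-log concentrations from 100 uM in 0.5% DMSO. PDK4 mRNA measured by qRT-PCR, normalized to ACTB, GAPDH and POLR2A; bidirectional fit versus DMSO.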

[8] = read-out: NAD(P)H dehydrogenase [quinone] 1 (NQO1), NQO1 (gene 1728); assay: LTEA_HepaRG_NQO1: Life Technologies and Expression Analysis (LTEA) Assay for NAD(P)H dehydrogenase [quinone] 1 (NQO1) using HepaRG (AID 2283526)
Outline: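 HepaRG, 48 h post-plating → serum-free induction medium → test chemical 48 h (duplicate, 100 uM top, half-log x8, 0.5% DMSO) → RNA isolation → qRT-PCR, ACTB/GAPDH/POLR2A normalization; bidirectional curve fit vs DMSO baseline.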

[9] = read-out: Nuclear factor erythroid 2-related factor 2 (Homo sapiens) (UniProt Q16236); assay: LTEA_HepaRG_NFE2L2: Life Technologies and Expression Analysis (LTEA) Assay for Nuclear factor erythroid 2-related factor 2 (NFE2L2) Transcription Factor using HepaRG (AID 2283527)
Outline: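 Differentiated human HepaRG cells, serum-free induction medium, exposed 48 h in duplicate to eight half-log concentrations up to 100 uM in 0.5% DMSO. NFE2L2 mRNA by Fluidigm TaqMan qRT-PCR, normalised to ACTB, GAPDH, POLR2A; bidirectional change versus DMSO.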

[10] = read-out: succinate dehydrogenase complex iron sulfur subunit B (SDHB), SDHB (gene 6390); assay: LTEA_HepaRG_SDHB: Life Technologies and Expression Analysis (LTEA) Assay for succinate dehydrogenase complex iron sulfur subunit B (SDHB) using HepaRG (AID 2283528)
Outline: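 A human HepaRG culture in serum-free induction medium received test chemicals for 48 h over an eight-point range capped at 100 uM. SDHB expression change was quantified by qRT-PCR.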

[11] = read-out: Signal transducer and activator of transcription 3 (Homo sapiens) (UniProt P40763); assay: LTEA_HepaRG_STAT3: Life Technologies and Expression Analysis (LTEA) Assay for Signal transducer and activator of transcription (STAT3) using HepaRG (AID 2283529)
Outline: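 Differentiated HepaRG cells, serum-free induction medium, dosed 48 h in duplicate, 8 half-log concentrations from 100 uM in 0.5% DMSO. STAT3 mRNA by qRT-PCR, normalised to ACTB, GAPDH, POLR2A; bidirectional fit versus DMSO.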

[12] = read-out: solute carrier (SLCO1B1), SLCO1B1 (gene 10599); assay: LTEA_HepaRG_SLCO1B1: Life Technologies and Expression Analysis (LTEA) Assay for solute carrier (SLCO1B1) using HepaRG (AID 2283530)
Outline: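 Differentiated human HepaRG cells were exposed for 48 h in serum-free induction medium to eight half-log concentrations, top 100 uM, in 0.5% DMSO. SLCO1B1 mRNA was measured by qRT-PCR, normalized to ACTB, GAPDH and POLR2A, and fitted bidirectionally against DMSO.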

[13] = read-out: sulfotransferase 2A1 (SULT2A1), SULT2A1 (gene 6822); assay: LTEA_HepaRG_SULT2A1: Life Technologies and Expression Analysis (LTEA) Assay for sulfotransferase 2A1 (SULT2A1) using HepaRG (AID 2283531)
Outline: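 HepaRG human liver cells, 48 h exposure in serum-free induction medium to 8 half-log concentrations topping at 100 µM (0.5% DMSO), duplicate wells. SULT2A1 mRNA measured by TaqMan qRT-PCR, normalized to ACTB/GAPDH/POLR2A; bidirectional fit against DMSO.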

[14] = read-out: Transforming Growth Factor (TGFA), TGFA (gene 7039); assay: LTEA_HepaRG_TGFA: Life Technologies and Expression Analysis (LTEA) Assay for Transforming Growth Factor (TGFA) using HepaRG (AID 2283532)
Outline: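 Differentiated HepaRG cells exposed 48 hours in serum-free induction medium, 0.5% DMSO vehicle, 8-point half-log series from 100 uM, in duplicate. TGFA mRNA by TaqMan qRT-PCR, normalised to ACTB, GAPDH, POLR2A; bidirectional fit versus DMSO.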

[15] = read-out: Transforming Growth Factor (TGFB1), TGFB1 (gene 7040); assay: LTEA_HepaRG_TGFB1: Life Technologies and Expression Analysis (LTEA) Assay for Transforming Growth Factor (TGFB1) Transporter using HepaRG (AID 2283533)
Outline: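 Differentiated HepaRG cells exposed 48 hr in serum-free induction medium to eight half-log concentrations up to 100 uM (0.5% DMSO), duplicate; TGFB1 mRNA by TaqMan qRT-PCR normalised to ACTB, GAPDH, POLR2A; bidirectional fit against DMSO.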

TIMP1, TIMP1 (gene 7076) = assay: LTEA_HepaRG_TIMP1: Life Technologies and Expression Analysis (LTEA) Assay for TIMP1 using HepaRG (AID 2283534)
Outline: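 Differentiated HepaRG cells exposed 48 h in serum-free induction medium, duplicates, eight half-log concentrations from 100 uM in 0.5% DMSO. TIMP1 mRNA by qRT-PCR normalized to ACTB, GAPDH, POLR2A; bidirectional fitting against DMSO.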

[16] = read-out: Tumor necrosis factor receptor 1 (TNFRSF1A), TNFRSF1A (gene 7132); assay: LTEA_HepaRG_TNFRSF1A: Life Technologies and Expression Analysis (LTEA) Assay for Tumor necrosis factor receptor 1 (TNFRSF1A) using HepaRG (AID 2283535)
Outline: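 Differentiated HepaRG cells in serum-free induction medium, exposed 48 h in duplicate to 8 half-log concentrations up to 100 uM in 0.5% DMSO. TNFRSF1A mRNA by Fluidigm TaqMan qRT-PCR, normalized to ACTB, GAPDH, POLR2A; bidirectional fit.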

[17] = read-out: Thyroid Hormone Responsive (THRSP), THRSP (gene 7069); assay: LTEA_HepaRG_THRSP: Life Technologies and Expression Analysis (LTEA) Assay for Thyroid Hormone Responsive (THRSP) using HepaRG (AID 2283536)
Outline: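 Differentiated HepaRG cells treated 48 h in serum-free induction medium with 8 half-log concentrations up to 100 uM (0.5% DMSO), duplicates. THRSP mRNA by TaqMan qRT-PCR normalised to ACTB, GAPDH, POLR2A; bidirectional fit versus DMSO.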

[18] = read-out: Cellular tumor antigen p53 (Homo sapiens) (UniProt P04637); assay: LTEA_HepaRG_TP53: Life Technologies and Expression Analysis (LTEA) Assay for Tumor Protein P53 (TP53) using HepaRG (AID 2283537)
Outline: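 Gain or loss of TP53 mRNA signal is scored relative to 0.5% DMSO after 48 h chemical treatment of HepaRG liver cells, tested in duplicate at eight half-log concentrations up to 100 uM.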

Measured: AC50

Sequence of Nuclear factor erythroid 2-related factor 2 (Homo sapiens) (Q16236 whole entry, looked up): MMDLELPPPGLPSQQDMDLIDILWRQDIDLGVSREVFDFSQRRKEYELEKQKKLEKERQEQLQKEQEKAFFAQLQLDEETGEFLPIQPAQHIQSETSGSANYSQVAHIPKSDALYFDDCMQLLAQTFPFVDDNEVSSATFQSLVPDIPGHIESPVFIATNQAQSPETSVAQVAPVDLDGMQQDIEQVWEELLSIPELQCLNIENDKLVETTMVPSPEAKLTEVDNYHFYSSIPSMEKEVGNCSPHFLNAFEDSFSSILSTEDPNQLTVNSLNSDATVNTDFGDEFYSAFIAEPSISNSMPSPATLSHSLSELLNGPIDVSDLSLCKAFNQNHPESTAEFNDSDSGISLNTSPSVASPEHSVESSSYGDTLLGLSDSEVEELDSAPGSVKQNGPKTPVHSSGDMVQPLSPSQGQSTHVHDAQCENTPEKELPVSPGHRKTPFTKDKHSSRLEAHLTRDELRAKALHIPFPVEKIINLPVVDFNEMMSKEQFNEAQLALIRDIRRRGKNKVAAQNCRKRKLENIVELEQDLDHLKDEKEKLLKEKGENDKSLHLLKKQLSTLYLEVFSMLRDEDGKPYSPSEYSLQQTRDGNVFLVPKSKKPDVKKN
Sequence of Nuclear factor NF-kappa-B p105 subunit (Homo sapiens) (P19838 whole entry, looked up): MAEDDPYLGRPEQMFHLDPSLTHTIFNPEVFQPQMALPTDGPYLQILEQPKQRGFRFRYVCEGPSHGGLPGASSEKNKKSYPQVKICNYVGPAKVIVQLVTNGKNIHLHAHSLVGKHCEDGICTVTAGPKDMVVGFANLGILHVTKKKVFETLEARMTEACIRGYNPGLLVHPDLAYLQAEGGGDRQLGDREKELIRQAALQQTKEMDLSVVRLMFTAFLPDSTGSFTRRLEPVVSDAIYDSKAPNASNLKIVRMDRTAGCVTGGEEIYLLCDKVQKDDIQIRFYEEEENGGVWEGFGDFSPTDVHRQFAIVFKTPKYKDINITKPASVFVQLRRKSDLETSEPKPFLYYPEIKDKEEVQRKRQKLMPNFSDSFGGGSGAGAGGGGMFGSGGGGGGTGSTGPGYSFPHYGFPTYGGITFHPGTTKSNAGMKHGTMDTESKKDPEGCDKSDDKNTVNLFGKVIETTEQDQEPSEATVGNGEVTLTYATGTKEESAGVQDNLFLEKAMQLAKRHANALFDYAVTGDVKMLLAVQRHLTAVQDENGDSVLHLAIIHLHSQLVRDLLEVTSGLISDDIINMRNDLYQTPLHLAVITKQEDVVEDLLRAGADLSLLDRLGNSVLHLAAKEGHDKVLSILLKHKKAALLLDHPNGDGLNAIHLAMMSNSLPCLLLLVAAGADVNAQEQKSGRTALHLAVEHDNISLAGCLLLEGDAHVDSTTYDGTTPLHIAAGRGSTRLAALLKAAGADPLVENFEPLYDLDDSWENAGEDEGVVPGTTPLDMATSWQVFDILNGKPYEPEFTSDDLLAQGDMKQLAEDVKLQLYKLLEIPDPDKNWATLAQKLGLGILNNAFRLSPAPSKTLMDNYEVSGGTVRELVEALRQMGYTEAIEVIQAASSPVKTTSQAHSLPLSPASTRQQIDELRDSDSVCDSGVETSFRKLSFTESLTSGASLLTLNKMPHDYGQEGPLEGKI
Sequence of Signal transducer and activator of transcription 3 (Homo sapiens) (P40763 whole entry, looked up): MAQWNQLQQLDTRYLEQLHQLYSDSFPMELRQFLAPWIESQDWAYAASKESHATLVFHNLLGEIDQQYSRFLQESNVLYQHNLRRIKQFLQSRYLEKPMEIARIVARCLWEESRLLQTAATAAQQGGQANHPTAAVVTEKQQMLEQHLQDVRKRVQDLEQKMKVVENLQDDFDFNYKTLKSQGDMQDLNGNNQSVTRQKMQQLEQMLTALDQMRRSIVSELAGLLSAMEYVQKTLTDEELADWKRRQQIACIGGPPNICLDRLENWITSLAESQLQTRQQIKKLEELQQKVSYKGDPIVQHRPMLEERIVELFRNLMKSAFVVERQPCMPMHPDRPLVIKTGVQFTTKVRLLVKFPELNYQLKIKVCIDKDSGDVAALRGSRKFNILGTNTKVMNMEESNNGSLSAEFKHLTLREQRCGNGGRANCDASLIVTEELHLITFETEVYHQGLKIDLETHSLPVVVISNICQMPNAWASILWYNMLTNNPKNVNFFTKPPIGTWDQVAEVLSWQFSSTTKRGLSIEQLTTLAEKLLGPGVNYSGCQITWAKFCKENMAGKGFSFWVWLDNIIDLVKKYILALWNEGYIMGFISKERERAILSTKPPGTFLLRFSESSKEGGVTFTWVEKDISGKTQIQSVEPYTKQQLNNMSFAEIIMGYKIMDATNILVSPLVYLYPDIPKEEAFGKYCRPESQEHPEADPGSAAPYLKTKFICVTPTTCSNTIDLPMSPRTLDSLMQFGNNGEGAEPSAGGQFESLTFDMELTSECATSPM
Sequence of Cellular tumor antigen p53 (Homo sapiens) (P04637 whole entry, looked up): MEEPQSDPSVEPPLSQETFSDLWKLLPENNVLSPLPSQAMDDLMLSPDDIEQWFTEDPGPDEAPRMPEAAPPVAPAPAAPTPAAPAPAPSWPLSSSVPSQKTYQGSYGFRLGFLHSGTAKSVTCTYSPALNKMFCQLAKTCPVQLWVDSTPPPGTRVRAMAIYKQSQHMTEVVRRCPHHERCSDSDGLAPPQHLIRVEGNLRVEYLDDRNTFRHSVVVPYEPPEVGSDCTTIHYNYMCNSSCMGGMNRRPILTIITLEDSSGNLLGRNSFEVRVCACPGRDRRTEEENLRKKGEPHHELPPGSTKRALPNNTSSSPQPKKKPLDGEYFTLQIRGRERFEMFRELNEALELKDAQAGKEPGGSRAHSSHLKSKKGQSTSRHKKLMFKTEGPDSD

CCCCOCCOCCO
inactive: all assays above

C#C[C@]1(O)CC[C@H]2[C@@H]3CCc4cc(O)ccc4[C@H]3CC[C@@]21C
not listed: [6]
inactive: all other assays above

C[C@]12CC[C@@H]3c4ccc(O)cc4CC[C@H]3[C@@H]1CC[C@@H]2O
active: [2] 10.6 µM | [6] 50 µM | [13] 50 µM
not listed: [3]
inactive: all other assays above

COC(=O)c1ccc(C(=O)OC)cc1
inactive: all assays above

CC/C(=C(\c1ccccc1)c1ccc(OCCN(C)C)cc1)c1ccccc1
inactive: MYC, MYC (gene 4609) | [3] | [4] | [5] | [7] | [8] | [9] | [10] | [12] | [13] | [14] | [15] | TIMP1, TIMP1 (gene 7076) | [16] | [17]
active: MYC, MYC (gene 4609) 85.6 µM | [1] 86.1 µM and 92.9 µM | [2] 53.8 µM and 94 µM | [3] 81.9 µM | [5] 93.3 µM | [6] 42.3 µM and 15.8 µM | [7] 69.2 µM | [8] 79.9 µM | [9] 77.1 µM | [10] 81.1 µM | [11] 60.3 µM and 95.8 µM | [12] 45.8 µM | [13] 74.6 µM | [14] 94.2 µM | [15] 73.5 µM | TIMP1, TIMP1 (gene 7076) 83.7 µM | [16] 66.3 µM | [18] 45.8 µM and 40 µM

C=C(C)C(N)=O
inactive: all assays above

O=C(c1ccc(OCCN2CCCCC2)cc1)c1c(-c2ccc(O)cc2)sc2cc(O)ccc12
inactive: MYC, MYC (gene 4609) | [1] | [3] | [8] | [9] | [15] | [16] | [17] | [18]
active: [2] 65.9 µM | [4] 50 µM | [5] 77.9 µM | [6] 80 µM | [7] 50 µM | [10] 9.92 µM | [11] 50 µM | [12] 68.7 µM | [13] 50 µM | [14] 75.2 µM | TIMP1, TIMP1 (gene 7076) 50 µM
